High-throughput results as filed in PubChem.
Pf apPOL block – Pf-apPOL inhibitors, biochemical, fluorescence; Plasmodium falciparum apicoplast DNA polymerase (apPOL); Recombinant Pf-apPOL, molecular beacon fluorescence, 1.5 h; inhibition, % at 10 µM; actives 0.25% (n = 210,000); AID 1794808, 2022
mHTT CaM bind – mutant huntingtin-calmodulin interaction inhibitors – biochemical, AlphaScreen, primary screen. actives 3.6% (n = 190,000). AlphaScreen His-mHTT/GST-CaM binding, luminescence. P42858. inhibition, % at 15 µM;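 further: 0% = both proteins with DMSO and 100% = one protein alone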
Target sequence (P42858 whole entry, looked up, stated change not applied): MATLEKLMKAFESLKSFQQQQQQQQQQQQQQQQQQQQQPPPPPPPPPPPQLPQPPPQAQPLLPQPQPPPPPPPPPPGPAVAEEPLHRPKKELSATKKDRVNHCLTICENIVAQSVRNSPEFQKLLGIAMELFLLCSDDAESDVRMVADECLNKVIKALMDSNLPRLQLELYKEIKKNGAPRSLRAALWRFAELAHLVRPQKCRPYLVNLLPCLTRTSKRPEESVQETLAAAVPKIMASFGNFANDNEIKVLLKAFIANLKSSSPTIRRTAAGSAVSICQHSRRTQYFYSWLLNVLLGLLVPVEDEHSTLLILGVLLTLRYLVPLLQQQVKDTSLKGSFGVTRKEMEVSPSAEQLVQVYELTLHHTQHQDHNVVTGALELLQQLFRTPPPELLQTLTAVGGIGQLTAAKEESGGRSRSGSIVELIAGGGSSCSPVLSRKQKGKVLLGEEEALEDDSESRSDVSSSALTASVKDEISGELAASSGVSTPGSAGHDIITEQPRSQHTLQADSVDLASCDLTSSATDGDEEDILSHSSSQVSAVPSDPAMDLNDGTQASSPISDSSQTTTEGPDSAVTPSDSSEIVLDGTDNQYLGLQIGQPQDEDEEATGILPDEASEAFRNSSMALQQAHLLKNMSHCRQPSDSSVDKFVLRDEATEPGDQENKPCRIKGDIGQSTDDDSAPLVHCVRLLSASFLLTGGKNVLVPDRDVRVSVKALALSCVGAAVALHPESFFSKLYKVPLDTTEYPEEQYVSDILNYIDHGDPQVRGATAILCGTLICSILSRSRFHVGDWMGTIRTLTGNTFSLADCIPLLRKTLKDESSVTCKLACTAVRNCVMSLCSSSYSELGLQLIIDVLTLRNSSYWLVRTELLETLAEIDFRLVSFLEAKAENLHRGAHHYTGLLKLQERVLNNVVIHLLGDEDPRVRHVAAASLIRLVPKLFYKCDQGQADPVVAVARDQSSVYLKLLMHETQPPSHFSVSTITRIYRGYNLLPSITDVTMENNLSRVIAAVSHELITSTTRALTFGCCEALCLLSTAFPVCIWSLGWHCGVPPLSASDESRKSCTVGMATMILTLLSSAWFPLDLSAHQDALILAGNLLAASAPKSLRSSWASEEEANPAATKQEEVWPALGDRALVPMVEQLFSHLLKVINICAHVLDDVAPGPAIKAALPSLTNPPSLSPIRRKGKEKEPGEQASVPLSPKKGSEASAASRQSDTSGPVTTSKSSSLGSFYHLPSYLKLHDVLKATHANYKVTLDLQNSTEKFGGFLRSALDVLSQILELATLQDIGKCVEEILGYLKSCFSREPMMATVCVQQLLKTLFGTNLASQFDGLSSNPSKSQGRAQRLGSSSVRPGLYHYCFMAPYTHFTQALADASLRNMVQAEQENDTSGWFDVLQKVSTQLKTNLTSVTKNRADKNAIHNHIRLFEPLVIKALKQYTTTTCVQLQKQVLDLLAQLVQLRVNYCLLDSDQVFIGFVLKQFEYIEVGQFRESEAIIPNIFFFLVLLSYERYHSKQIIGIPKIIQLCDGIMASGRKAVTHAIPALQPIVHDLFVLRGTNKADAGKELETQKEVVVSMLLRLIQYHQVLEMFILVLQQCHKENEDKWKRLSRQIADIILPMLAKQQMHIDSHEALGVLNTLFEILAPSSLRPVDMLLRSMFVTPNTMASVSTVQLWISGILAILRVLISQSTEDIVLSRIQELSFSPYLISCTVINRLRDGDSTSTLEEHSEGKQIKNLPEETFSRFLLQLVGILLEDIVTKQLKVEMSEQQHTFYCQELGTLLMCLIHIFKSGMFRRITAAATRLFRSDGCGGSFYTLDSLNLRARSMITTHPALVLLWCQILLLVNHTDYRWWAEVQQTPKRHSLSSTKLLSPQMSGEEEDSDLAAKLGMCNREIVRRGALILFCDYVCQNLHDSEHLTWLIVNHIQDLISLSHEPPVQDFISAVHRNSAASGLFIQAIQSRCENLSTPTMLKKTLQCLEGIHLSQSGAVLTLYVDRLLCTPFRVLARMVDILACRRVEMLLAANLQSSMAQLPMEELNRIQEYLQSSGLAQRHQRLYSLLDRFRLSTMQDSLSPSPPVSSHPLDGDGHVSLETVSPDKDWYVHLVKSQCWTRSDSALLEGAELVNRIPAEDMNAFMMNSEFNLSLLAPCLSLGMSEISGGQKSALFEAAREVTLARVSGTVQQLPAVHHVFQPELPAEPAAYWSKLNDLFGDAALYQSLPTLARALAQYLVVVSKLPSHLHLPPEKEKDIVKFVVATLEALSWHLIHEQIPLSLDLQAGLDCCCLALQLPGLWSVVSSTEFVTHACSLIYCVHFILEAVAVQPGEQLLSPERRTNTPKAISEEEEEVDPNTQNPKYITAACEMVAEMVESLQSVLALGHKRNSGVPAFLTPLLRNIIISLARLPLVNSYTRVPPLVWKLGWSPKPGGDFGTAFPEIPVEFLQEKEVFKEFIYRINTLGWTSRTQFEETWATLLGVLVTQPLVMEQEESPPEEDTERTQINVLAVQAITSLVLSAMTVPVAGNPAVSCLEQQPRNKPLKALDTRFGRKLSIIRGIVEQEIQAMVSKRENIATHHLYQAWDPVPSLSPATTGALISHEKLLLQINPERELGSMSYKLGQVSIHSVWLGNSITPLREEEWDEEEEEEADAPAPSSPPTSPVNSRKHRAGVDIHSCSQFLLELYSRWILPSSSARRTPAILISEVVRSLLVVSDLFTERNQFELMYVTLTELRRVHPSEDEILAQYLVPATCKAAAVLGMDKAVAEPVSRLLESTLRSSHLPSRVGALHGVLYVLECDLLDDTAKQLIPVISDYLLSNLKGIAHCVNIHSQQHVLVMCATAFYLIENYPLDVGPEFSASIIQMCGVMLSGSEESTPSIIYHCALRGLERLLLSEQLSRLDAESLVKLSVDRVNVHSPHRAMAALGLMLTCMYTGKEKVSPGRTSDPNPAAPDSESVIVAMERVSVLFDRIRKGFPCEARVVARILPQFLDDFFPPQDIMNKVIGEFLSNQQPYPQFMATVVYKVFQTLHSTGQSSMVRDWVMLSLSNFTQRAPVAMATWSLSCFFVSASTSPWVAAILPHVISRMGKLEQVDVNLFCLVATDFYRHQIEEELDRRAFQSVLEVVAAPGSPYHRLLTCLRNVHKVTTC
The depositor's hits bear a star. In the library only some 3.5% were active in any assay of this set; here they are far more common. No stated cut-off is given here; in the data, active means inhibition above about 50%; inactive means the rest.

Results for Clc1ccc(Cn2cnc3ccccc32)cc1Cl ?
Pf apPOL block: -5; mHTT CaM bind: 52*

How did COc1ccc(NC(=O)C(c2ccccc2)N(C)C(=O)/C=C/c2ccc3c(c2)OCO3)cc1 (stereo not given) do in these assays?
Pf apPOL block: -6; mHTT CaM bind: 26

What do the screens show for `O=C(CN1C(=O)C2CCCN2C(=O)c2ccc(F)cc21)Nc1ccc(F)cc1` (stereo not given)?
Pf apPOL block: -5; mHTT CaM bind: 3

What do the screens show for `CCC1=NN(C(=O)c2cccc(Cl)c2)C(O)(C(F)(F)F)C1` (stereo not given)?
Pf apPOL block: 4; mHTT CaM bind: -4

What do the screens show for `Cc1nc2c(C(=O)NCC3CCCO3)cnn2c(C)c1Cc1cccc(Br)c1` (stereo not given)?
Pf apPOL block: -4; mHTT CaM bind: 96*

Results for CCOC(=O)C1=C(C)c2ccccc2N(C(=O)OC)C1(C)C(=O)OCC (stereo not given) ?
Pf apPOL block: 78*; mHTT CaM bind: 41

How did Cc1cccc(N2C=C(C(=O)N3CCCCC3)S(=O)(=O)c3ccccc32)c1 do in these assays?
Pf apPOL block: 2; mHTT CaM bind: 1

How did c1ccc(CN2CCCC(c3n[nH]c(C4CC4)n3)C2)nc1 (stereo not given) do in these assays?
Pf apPOL block: -20; mHTT CaM bind: 95*

What do the screens show for `O=C(CSc1nc2ccccc2o1)NCCSCc1ccco1`?
Pf apPOL block: 63*

Results for O=C(Nc1nc2c(s1)CN(S(=O)(=O)C=Cc1ccccc1)CC2)c1cnccn1 ?
Pf apPOL block: 24; mHTT CaM bind: 71*

What do the screens show for `O=[N+]([O-])c1ccc2c(c1)C1C=CCC1C(c1ccc(F)cc1)N2` (stereo not given)?
Pf apPOL block: -3; mHTT CaM bind: 14

What do the screens show for `CC(=O)NC1=NN(C(C)=O)C(C)(c2ccc(F)cc2)S1` (stereo not given)?
Pf apPOL block: 5; mHTT CaM bind: 0

How did CCc1[nH]nc(-c2cccc(OC)c2)c1NC(=O)C1CCCC1 do in these assays?
Pf apPOL block: 3; mHTT CaM bind: 18

Results for CCCNC(=O)N1CCC(c2cc(N)on2)CC1 ?
Pf apPOL block: -1; mHTT CaM bind: -10

How did Cc1ccc2c(c1)N(C(C)C(=O)n1ccnc1)C(=O)CO2 (stereo not given) do in these assays?
Pf apPOL block: -9; mHTT CaM bind: -5

What do the screens show for `O=C(Nc1c[nH]c2ccccc12)N1CCN(c2cccc(C(F)(F)F)c2)CC1`?
Pf apPOL block: -5; mHTT CaM bind: 59*

What do the screens show for `COc1ccc(N/C(C)=C/C(=O)c2ccccc2)c(OC)c1`?
Pf apPOL block: -1; mHTT CaM bind: 51*

How did COCCCNC(=O)c1cnn2c(C)c(Cc3ccccc3C)c(C)nc12 do in these assays?
Pf apPOL block: -8; mHTT CaM bind: 42

Results for CCN(CC1CC(c2ccc(Cl)c(Cl)c2)=NO1)C(=O)NC(C)C (stereo not given) ?
Pf apPOL block: -10; mHTT CaM bind: 2

How did COc1ccc(CNc2ccccc2)cc1C do in these assays?
Pf apPOL block: -2; mHTT CaM bind: 8

What do the screens show for `Cc1cccc(N2C(=O)c3cccnc3C2CC(=O)NC2CCCC2)c1` (stereo not given)?
Pf apPOL block: -1; mHTT CaM bind: -3

How did COc1cccc(CNC(=O)c2cc3n(n2)CCCN(Cc2cccc(C)c2)C3=O)c1 do in these assays?
Pf apPOL block: 1; mHTT CaM bind: 7

What do the screens show for `Cc1ccc(C2C3=C(NCCN=C3c3ccccc3)C(=O)N2c2ccccc2)cc1` (stereo not given)?
Pf apPOL block: 4; mHTT CaM bind: 80*

Results for O=C(O)CCCC(=O)Nc1cccc(Cl)c1Cl ?
Pf apPOL block: -2; mHTT CaM bind: -3

Results for O=C(c1ccc(Oc2ccccc2)cc1)N1CC(c2nc3ccccc3[nH]2)C1 ?
Pf apPOL block: -28; mHTT CaM bind: 100*

Results for CCCCNC(=O)c1sc2ncn(CC(=O)Nc3cccc(C(F)(F)F)c3)c(=O)c2c1C ?
Pf apPOL block: -4; mHTT CaM bind: 68*

How did COc1cc2nc(NC(=O)c3cccs3)sc2cc1OC do in these assays?
Pf apPOL block: -5; mHTT CaM bind: -12

What do the screens show for `CCC(C(=O)Nc1cccc(C)n1)c1ccccc1` (stereo not given)?
Pf apPOL block: -5; mHTT CaM bind: -6

How did CCc1ccc(C2=Cc3ccccc3C(CC(=O)C3CC3)N2c2ccc(-c3cncnc3)cc2)cc1 (stereo not given) do in these assays?
Pf apPOL block: -2; mHTT CaM bind: 100*

Results for Cc1ccc([N+](=O)[O-])c(C2=N/C(=C/c3cccc(F)c3)C(=O)O2)c1 ?
Pf apPOL block: -1; mHTT CaM bind: 8

How did O=C(NCCc1ccccn1)C1CCc2sc(C(=O)N3CCCCCC3)cc2C1 (stereo not given) do in these assays?
Pf apPOL block: -1; mHTT CaM bind: 1

Results for O=C(c1ccccc1F)N1CCC(n2nc(-c3ccsc3)ccc2=O)CC1 ?
Pf apPOL block: 6; mHTT CaM bind: 86*

How did CC(C)C1C(=O)N(Cc2cn(CCC3OCCO3)nn2)CCS(=O)(=O)N1Cc1ccc(-c2ccccc2)cc1 (stereo not given) do in these assays?
Pf apPOL block: -15; mHTT CaM bind: 44

What do the screens show for `O=c1cc(CO)oc(C(Nc2ccccn2)c2ccc(F)cc2)c1O` (stereo not given)?
Pf apPOL block: -2; mHTT CaM bind: 33

Results for O=C(NCCCn1nc(-c2ccc(Cl)cc2)ccc1=O)C1CCCC1 ?
Pf apPOL block: -25; mHTT CaM bind: -9

Results for C=CCOc1ccc(C(Nc2ccccn2)c2ccc3cccnc3c2O)cc1 (stereo not given) ?
Pf apPOL block: 5; mHTT CaM bind: 99*

What do the screens show for `O=C(ON1C(=O)C2C3C=CC(O3)C2C1=O)c1cccnc1Oc1ccccc1` (stereo not given)?
Pf apPOL block: 77*

What do the screens show for `Nc1nonc1/C(=N\O)N1CCN(c2ccc(Cl)cc2[N+](=O)[O-])CC1`?
Pf apPOL block: -8; mHTT CaM bind: active

What do the screens show for `COCCCN1C(=O)C(=O)C(=C(O)c2ccc(OCC(C)C)cc2C)C1c1cccnc1` (stereo not given)?
Pf apPOL block: -7; mHTT CaM bind: 11

How did CC(NC(=O)c1cc(-c2ccncc2)cn1C)c1ccccc1 (stereo not given) do in these assays?
Pf apPOL block: -15; mHTT CaM bind: 14

How did O=C(Nc1ccccc1C(F)(F)F)N1CCN(c2nc3ccccc3[nH]2)CC1 do in these assays?
Pf apPOL block: -8; mHTT CaM bind: -12

How did O=C(c1ccccc1)N1CCC(CCNS(=O)(=O)c2cccs2)CC1 do in these assays?
Pf apPOL block: -2; mHTT CaM bind: 36

How did CCCCN1CCN(C(=O)c2ccnc(N3CCNC(c4ccccc4)C3)c2)CC1 (stereo not given) do in these assays?
Pf apPOL block: 0; mHTT CaM bind: -3

Results for CCN(CC)c1ccc(N=C2C=CC(=O)c3ccccc32)c(C)c1 ?
Pf apPOL block: 0

How did Cc1cccc(OCC(=O)Nc2ccc(-c3nc4ncccc4o3)cc2)c1C do in these assays?
Pf apPOL block: 0; mHTT CaM bind: 75*

What do the screens show for `Cc1ccc(-n2nc3c(c2NC(=O)/C=C/c2ccccc2)CSC3)cc1`?
Pf apPOL block: 9; mHTT CaM bind: 45

How did COc1cc(C2C(C(=O)Nc3ccc(F)cc3F)=C(C)NC3=C2C(=O)CC(C)(C)C3)ccc1O (stereo not given) do in these assays?
Pf apPOL block: -10; mHTT CaM bind: -2

Results for Cc1c(Cc2ccccc2)[nH]c2ccccc12 ?
Pf apPOL block: 1; mHTT CaM bind: 100*

What do the screens show for `CCCNc1cc(N2CCCC(CCC(=O)Nc3ccc4c(c3)OCO4)C2)ncn1` (stereo not given)?
Pf apPOL block: -6; mHTT CaM bind: 51*
